Assay [1] addresses Glutathione peroxidase 1 (Homo sapiens) (UniProt P07203). The experiment in a line: Primary qHTS Assay for Inhibitors of Recombinant Selenoprotein Glutathione Peroxidase 1 (GPX1) (AID 1845191). Further: nearly all actives have a fitted effect of over 65% in size. A digest of the protocol:
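NADPH consumption tracked by fluorescence at 340/450 nm between t=0 and t=15 min, room temperature. Final mix: 10 nM GPX1, 100 nM glutathione reductase, 1 mM GSH, 0.5 mM NADPH, 0.5 mM cumene hydroperoxide, 0.01% BSA; 30 min compound–enzyme preincubation.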
For orientation: Quantitative high-throughput screening tests each substance at several concentrations.

A short description of assay [2]: AP1 Signaling Pathway (AID 357; active means well fitted curve in either direction with a large enough effect, not every such curve was filed as active;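 further: ME-180 reporter cells stimulated with EGF at its EC50 level; on the % scale 0 is the no-effect control and ±100 the full control effect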). Particulars: ME-180 AP-1-bla reporter, EGF-induced, beta-lactamase ratio, 5 h; at 7.69 µM (top of the series) unless noted. The gist of the method:
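Titration-series screen for positive or negative modulators of EC50 EGF-induced signaling in ME-180 cells carrying an AP-1-driven beta-lactamase reporter. After 5 hours at 37 degrees Celsius, CCF4 460nm/530nm emission ratio gave %Activity; AC50 values derived.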

The nature of assay [3]: NFAT Signaling Pathway (AID 444; active means well fitted curve in either direction with a large enough effect, not every such curve was filed as active;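 further: carbachol stimulus at about its EC50 of 1 µM final; on the % scale 0 is the no-effect control and ±100 the full control effect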). Conditions: Jurkat NFAT-bla M1, carbachol, beta-lactamase ratio, 5 h; at 7.69 µM (top of the series) unless noted. A digest of the protocol: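 Read-out: CCF4 FRET ratio (460 nm/530 nm) after 1 h RT dye loading, used for %activity and AC50 from titration series. Cells: Jurkat NFAT-β-lactamase/M1 line, treated with compound plus 1 uM carbachol for 5 h, 37 °C.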

The target of assay [4] is Glucocorticoid receptor (Homo sapiens) (UniProt P04150). The experiment in a line: GR-GFP Redistribution (AID 450;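 active means compounds whose dose series gives a full or clear partial fitted curve of increased nuclear translocation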; further: potency means the concentration at half of the fitted maximal effect). Particulars: U2OS GR-GFP nuclear translocation, laser cytometry, 2 h.
The target is the same in assay [5]. Put plainly: GR-EFC Redistribution (AID 451; calls by dose curve; further: potency means the concentration at half of the fitted maximal effect). Conditions: CHO-K1 GR-EFC translocation, beta-gal luminescence, 2 h. The gist of the method: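 Translocation of GR-ED fusion to nuclear EA restores b-gal, read by luminescence after 1 h room-temperature detection. Engineered CHO-K1 biosensor cells, 1,000/well, exposed 2 h at 37 C to titrations up to 46 uM final.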

Assay [6] has as its target Mitogen-activated protein kinase 10 (Mus musculus) (UniProt Q61831). The experiment in a line: JNK3 AlphaScreen Assay (AID 530; active means well fitted curve in either direction with a large enough effect, not every such curve was filed as active;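 further: kinase came from lysate of stimulated human HepG2 cells; signal reports phosphorylation of biotinylated GST-cJun 1-79 at Ser73 with 10 µM ATP; on the % scale 0 is the no-effect control and ±100 the full control effect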). The gist of the method: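 Kinase buffer: 20 mM Tris-HCl pH 7.6, 10 mM MgCl2, 1 mM DTT, 0.1 mM Na3VO4, 0.01% Tween-20; ATP 10 uM. Substrate biotin-GST-cJun(1-79), enzyme from activated HepG2 lysates. Detection by Ser73 phospho-antibody AlphaScreen.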
(In general: Bead proximity is the source of the signal in Alpha formats.)

In assay [7] the target is 3',5'-cyclic-AMP phosphodiesterase 4B (Homo sapiens) (UniProt Q07343). Put plainly: qHTS Assay for Inhibitors of PDE-IV (AID 607; active means well fitted activation curve with a large enough effect in the main read-out, with a control signal flat, not every such curve was filed as active; further: % of control where 0% means no effect). The gist of the method: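 ACTOne HEK293 cells carry a modified cAMP-gated CNG channel and express endogenous PDE4; plated 1000 cells/well, compounds up to 22.9 uM final. Membrane-potential dye fluorescence (ex 535/em 590) was read; parental cells received 10 uM forskolin + 100 uM RO 20-1724.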

Assay [8] concerns the target Dual specificity protein kinase CLK4 (Homo sapiens) (UniProt Q9HAZ1). The experiment in a line: qHTS Assay for Inhibitors of CDC-like Kinase 4 (ADP-FP Assay) (AID 1795).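 Further: recombinant human CLK4 phosphorylating RS repeat peptide at 1 µM ATP; on the % scale 0 is the no-effect control and ±100 the full control effect; nearly all actives have a fitted effect of over 60% in size.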 The gist of the method:
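Kinase activity was measured as ADP production using Transcreener orange tracer (4 nM) and ADP antibody (1 ug/mL) fluorescence polarization, with ADP calculated from a calibration curve. The 1 h reaction contained 6.25 nM Clk4, 1 uM ATP and 100 uM RS peptide at pH 7.5 with Mg2+.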

Assay [9] addresses Ubiquitin carboxyl-terminal hydrolase 1 (Homo sapiens) (UniProt O94782). The experiment in a line: Inhibitors of USP1/UAF1: Pilot qHTS (AID 504865).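 Further: rhodamine fluorescence freed from ubiquitin-rhodamine substrate followed over time; top concentration of the series differs between compounds; on the % scale 0 is the no-effect control and ±100 the full control effect; nearly all actives have a fitted effect of over 35% in size.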 The gist of the method:
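Deubiquitinase activity followed as kinetic rhodamine fluorescence release from 150 nM Ub-Rho. 1 nM USP1/UAF1 with compound, after 15 min room-temperature preincubation, in HEPES pH 7.8 buffer containing TCEP, EDTA, BSA and Tween-20.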

Assay [10] in a line: HepG2 viability counterscreen (readout 2: ATP content) against the NCATS DSHEA and TCM libraries (AID 1794840).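 Further: HepG2 cells exposed to substances for about 24 h; 0% is about no effect.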 The gist of the method:
(§1)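 Readout 1: cellular protease activity, GF-AFC substrate (25 uM final, 30 min, fluorescence 380/510 nm). Readout 2: ATP content by CellTiter-Glo luminescence after 30 min at RT. Both follow ~24 h exposure of HepG2 cells (1,000/well) to substances.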

A short description of assay [11]: HepG2 viability counterscreen (readout 1: protease activity) against the NCATS DSHEA and TCM libraries (AID 1794841).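 Further: cells exposed to compounds for about 24 h before the protease read; 0% is about no effect.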 A digest of the protocol:
as §1
(Counterscreens check selectivity or assay interference.)

The target of assay [12] is Cytochrome P450 3A4 (Homo sapiens) (UniProt P08684). The experiment in a line: qHTS for inhibitors of CYP3A4 against the NCATS DSHEA and TCM libraries (AID 1919971).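 Further: on the % scale 0 is the no-effect control and ±100 the full control effect; inhibition lowers luminescence from luciferin made by CYP3A4.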 A digest of the protocol:
(§2)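 Isoform-specific enzyme and substrate levels; enzyme-free wells as background. Reaction: 1x NADPH regenerating system, 30-45 min, room temperature, shielded from light; luminescent detection reagent added, 30 min.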

For assay [13], the target named is Cytochrome P450 2D6 (Homo sapiens) (UniProt P10635). The experiment in a line: qHTS for inhibitors of CYP2D6 against the NCATS DSHEA and TCM libraries (AID 1919972). Further: on the % scale 0 is the no-effect control and ±100 the full control effect. A digest of the protocol: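 qHTS, concentration–response format with most substances from 19.5 nM. CYP2D6 + pro-luciferin substrate, 15 min with compound, then 1x NADPH regen, 30–45 min RT dark. Glo detection 30 min, luminescence. Quinidine control.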

The target in assay [14] is Cytochrome P450 2C9 (Homo sapiens) (UniProt P11712). The experiment in a line: qHTS for inhibitors of CYP2C9 against the NCATS DSHEA and TCM libraries (AID 1919973). A digest of the protocol:
as §2

Assay [15] in a line: KB-3-1 P-gp reporter qHTS against the NCATS DSHEA and TCM libraries (AID 1919975). Further: 0% is about no effect. The gist of the method:
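Cell viability by CellTiter-Glo luminescence following ~72 h compound exposure (concentration-response). Uses parental, non-P-gp-overexpressing KB-3-1 line, 500 cells/well in DMEM/10% FBS, attached ~4 h before dosing.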

Assay [16] deals with Cytochrome P450 1A2 (Homo sapiens) (UniProt P05177). Put plainly: qHTS for inhibitors of CYPIA2 against the NCATS DSHEA and TCM libraries (AID 1919976). Further: potency means the concentration at half of the fitted maximal effect. A digest of the protocol: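 Furafylline served as the plate control. Compounds met CYP1A2 and pro-luciferin substrate 15 min before NADPH regeneration solution (1x) was added; after 30-45 min at RT, P450-Glo reagent was added for 30 min and luminescence was measured.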

The nature of assay [17]: qHTS Counterscreen for compound interference against the NCATS DSHEA and TCM libraries (AID 1919978).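 Further: compounds preincubated with 1 µM D-luciferin or buffer before detection reagent; % of control where 0% means no effect.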 Conditions: firefly luciferase detection reagent interference, luminescence. The gist of the method: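 With 1 uM D-luciferin or phosphate buffer only, compounds at final 19.5 nM–39.8 uM were incubated for 15 min at room temperature. Luciferase detection reagent was then added, and luminescence was measured after a further 30 min at room temperature.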

Assay [18] concerns the target Nuclear receptor subfamily 1 group I member 2 (Homo sapiens) (UniProt O75469). Put plainly: Dual reporter qHTS for agonist of Pregnane X Receptor (hPXR) against the NCATS DSHEA and TCM libraries: Luminescence readout (AID 1920059). Further: 0% is about no effect. A digest of the protocol:
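Luminescent PXR reporter read (ONE-Glo) after a CellTiter-Fluor viability read, following 24 h, 37C treatment of HepG2 cells stably carrying hPXR-Luc.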

Assay [19] has the same target. Put plainly: Dual reporter qHTS for antagonist of Pregnane X Receptor (hPXR) against the NCATS DSHEA and TCM libraries: Luminescence Readout (AID 1920060).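 Further: HepG2 cells carrying hPXR luciferase reporter stimulated with rifampicin at 2 µM; 0% is about no effect.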 A digest of the protocol: (§3)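 Antagonist mode: rifampicin 2 uM final co-added with compounds to hPXR-LucHepG2 cells for 24 h at 37C. Viability by CellTiter-Fluor, Ex/Em 405/540 nm, 1 h; reporter by ONE-Glo luminescence.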

Assay [20] is described as follows: Dual reporter qHTS for antagonist of Pregnane X Receptor (hPXR) against the NCATS DSHEA and TCM libraries: Fluorescence Readout (AID 1920061). Further: 0% is about no effect. The gist of the method:
as §3

Assay [21] addresses Lysosomal acid glucosylceramidase (Homo sapiens) (UniProt P04062). The experiment in a line: Glucocerebrosidase-p2 (AID 348; in the data active means potency below about 10 µM; further: potency means the concentration at half of the fitted maximal effect). Conditions: purified GBA, blue fluorogenic substrate, 40 min. The gist of the method:
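Normal human glucocerebrosidase (0.2 nM) with blue fluorogenic substrate (80 uM final) in citrate/phosphate pH 5.9 with 10mM sodium taurocholate, 0.01% tween-20; 40 min RT, NaOH/glycine stop; fluorescence Ex 365/Em 440; AC50 from a titration from 0.6 nM upwards.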

Assay [22] concerns the target Cytochrome P450 1A2 (Homo sapiens) (UniProt P05177). The experiment in a line: p450-cyp1a2 (AID 410; calls by dose curve; further: potency means the concentration at half of the fitted maximal effect). A digest of the protocol: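 Read-out is luminescence from luciferin produced by CYP1A2 demethylation of Luciferin-ME (100uM, at Km). Detection reagent stopped the 60 min NADPH-dependent reaction; signals were normalized to 57 uM furafylline.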
Assay [23] in a line: Stat Signaling Pathway (AID 446; active means well fitted curve in either direction with a large enough effect, not every such curve was filed as active). The gist of the method:
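Compound effects on IL-6-induced STAT reporter activity were measured in ME-180 cells. After overnight culture, cells were co-treated with 40 pM IL-6 for 5 hrs before beta-lactamase substrate loading at room temperature.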

In assay [24] the target is Cytochrome P450 3A4 (Homo sapiens) (UniProt P08684). The experiment in a line: qHTS Assay for Activators of Cytochrome P450 3A4 (AID 885). Further: nearly all actives have a fitted effect of over 65% in size. The gist of the method: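 CYP3A4 activity: Luciferin-PPXE O-dealkylation, 25uM substrate, 200mM KPO4, RT throughout. Read-out is luciferase luminescence; higher values reflect activation.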
The nature of assay [25]: qHTS Assay for Identification of Small Molecule Agonists for Hypoxia Response Element Signaling Pathway (AID 914; active means well fitted activation curve with a large enough effect in the signal ratio, with a control signal flat, not every such curve was filed as active; the % refers to the signal ratio; further: % of control where 0% means no effect). Conditions: ME-180 (cervical carcinoma) HRE-bla reporter, beta-lactamase ratio, CoCl2, 17 h; activation: stronger effect = higher value. A digest of the protocol: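 A beta-lactamase reporter under hypoxia response element control in ME-180 cells served as the system. Compound titrations plus EC50 CoCl2 ran 17 h at 37 degrees Celsius; AC50 values were fitted from %Activity.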

Unmarked numbers belong to inactive results. Inconclusive results are not listed. Active and inactive are the calls of the source. Unless noted, the call rests on the fitted dose curve; in most records, active means well fitted curve in the direction sought with a large enough effect; inconclusive means small, poorly fitted or top-dose-only effect, or another doubt; inactive means no such curve, though single readings can be large; an effect the other way counts as inactive or inconclusive. Some results are limits rather than exact numbers.

Sequence of Glucocorticoid receptor (Homo sapiens) (P04150 whole entry, looked up, the tested form may be a part): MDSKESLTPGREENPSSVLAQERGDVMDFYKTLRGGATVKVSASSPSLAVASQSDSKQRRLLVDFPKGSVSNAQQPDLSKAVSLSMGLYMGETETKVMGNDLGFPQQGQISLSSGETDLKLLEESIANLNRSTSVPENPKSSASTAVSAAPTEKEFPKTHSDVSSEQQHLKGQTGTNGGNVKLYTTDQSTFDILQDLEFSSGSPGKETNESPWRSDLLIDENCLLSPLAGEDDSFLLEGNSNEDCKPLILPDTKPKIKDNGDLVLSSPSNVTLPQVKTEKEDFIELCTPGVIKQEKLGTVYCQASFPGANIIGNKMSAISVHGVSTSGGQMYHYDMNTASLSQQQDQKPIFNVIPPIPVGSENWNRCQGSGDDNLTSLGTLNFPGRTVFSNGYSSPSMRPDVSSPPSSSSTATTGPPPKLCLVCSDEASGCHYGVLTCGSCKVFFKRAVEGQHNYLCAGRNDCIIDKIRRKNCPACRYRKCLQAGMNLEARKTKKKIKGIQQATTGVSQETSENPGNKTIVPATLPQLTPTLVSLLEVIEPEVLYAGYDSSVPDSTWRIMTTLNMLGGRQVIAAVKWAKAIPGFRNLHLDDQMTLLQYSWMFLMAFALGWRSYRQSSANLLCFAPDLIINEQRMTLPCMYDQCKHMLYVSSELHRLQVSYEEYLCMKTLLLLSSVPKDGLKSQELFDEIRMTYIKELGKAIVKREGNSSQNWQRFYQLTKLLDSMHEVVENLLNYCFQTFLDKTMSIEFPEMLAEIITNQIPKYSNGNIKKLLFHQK
Sequence of Glutathione peroxidase 1 (Homo sapiens) (P07203 whole entry, looked up): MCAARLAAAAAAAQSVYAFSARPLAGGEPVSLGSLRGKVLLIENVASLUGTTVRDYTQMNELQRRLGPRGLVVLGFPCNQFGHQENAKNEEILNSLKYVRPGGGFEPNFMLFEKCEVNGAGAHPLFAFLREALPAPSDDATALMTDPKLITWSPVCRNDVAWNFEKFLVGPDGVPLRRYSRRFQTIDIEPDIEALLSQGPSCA
Sequence of Cytochrome P450 1A2 (Homo sapiens) (P05177 whole entry, looked up): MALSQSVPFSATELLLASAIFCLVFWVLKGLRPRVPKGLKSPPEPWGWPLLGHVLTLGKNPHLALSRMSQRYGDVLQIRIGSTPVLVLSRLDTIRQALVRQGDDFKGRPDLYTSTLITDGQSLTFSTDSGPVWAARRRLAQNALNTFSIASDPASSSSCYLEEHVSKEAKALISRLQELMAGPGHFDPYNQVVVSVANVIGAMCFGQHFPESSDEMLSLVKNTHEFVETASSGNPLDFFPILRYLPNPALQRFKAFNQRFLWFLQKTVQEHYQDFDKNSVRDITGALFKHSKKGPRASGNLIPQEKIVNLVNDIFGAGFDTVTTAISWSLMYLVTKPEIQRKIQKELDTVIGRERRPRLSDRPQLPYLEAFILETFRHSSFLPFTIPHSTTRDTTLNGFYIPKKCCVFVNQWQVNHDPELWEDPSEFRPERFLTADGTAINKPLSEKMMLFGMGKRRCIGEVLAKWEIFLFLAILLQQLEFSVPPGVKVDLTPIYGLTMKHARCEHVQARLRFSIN
Sequence of Nuclear receptor subfamily 1 group I member 2 (Homo sapiens) (O75469 whole entry, looked up): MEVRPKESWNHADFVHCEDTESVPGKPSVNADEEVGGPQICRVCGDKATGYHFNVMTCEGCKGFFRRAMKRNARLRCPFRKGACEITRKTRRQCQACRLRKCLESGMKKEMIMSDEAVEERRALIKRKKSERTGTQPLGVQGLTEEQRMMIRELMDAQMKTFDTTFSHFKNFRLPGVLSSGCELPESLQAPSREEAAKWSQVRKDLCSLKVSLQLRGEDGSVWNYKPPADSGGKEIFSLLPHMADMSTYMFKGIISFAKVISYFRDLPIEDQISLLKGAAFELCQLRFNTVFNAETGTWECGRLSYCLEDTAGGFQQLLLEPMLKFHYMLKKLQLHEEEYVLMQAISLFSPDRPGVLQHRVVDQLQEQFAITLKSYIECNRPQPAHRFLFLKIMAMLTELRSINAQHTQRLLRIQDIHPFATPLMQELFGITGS
Sequence of Cytochrome P450 3A4 (Homo sapiens) (P08684 whole entry, looked up, canonical isoform): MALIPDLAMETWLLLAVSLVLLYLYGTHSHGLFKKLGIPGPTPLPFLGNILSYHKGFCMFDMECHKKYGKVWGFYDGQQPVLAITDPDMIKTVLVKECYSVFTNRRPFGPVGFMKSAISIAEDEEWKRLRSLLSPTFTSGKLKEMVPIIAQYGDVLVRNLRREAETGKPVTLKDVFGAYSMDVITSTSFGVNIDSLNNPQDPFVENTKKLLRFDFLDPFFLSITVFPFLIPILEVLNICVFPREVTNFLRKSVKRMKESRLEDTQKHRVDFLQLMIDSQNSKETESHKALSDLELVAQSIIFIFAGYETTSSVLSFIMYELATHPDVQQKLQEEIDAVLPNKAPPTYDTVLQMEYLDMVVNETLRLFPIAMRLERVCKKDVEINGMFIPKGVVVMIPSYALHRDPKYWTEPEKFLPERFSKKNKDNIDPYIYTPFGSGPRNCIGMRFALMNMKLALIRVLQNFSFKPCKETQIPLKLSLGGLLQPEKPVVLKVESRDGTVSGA
Sequence of Dual specificity protein kinase CLK4 (Homo sapiens) (Q9HAZ1 whole entry, looked up): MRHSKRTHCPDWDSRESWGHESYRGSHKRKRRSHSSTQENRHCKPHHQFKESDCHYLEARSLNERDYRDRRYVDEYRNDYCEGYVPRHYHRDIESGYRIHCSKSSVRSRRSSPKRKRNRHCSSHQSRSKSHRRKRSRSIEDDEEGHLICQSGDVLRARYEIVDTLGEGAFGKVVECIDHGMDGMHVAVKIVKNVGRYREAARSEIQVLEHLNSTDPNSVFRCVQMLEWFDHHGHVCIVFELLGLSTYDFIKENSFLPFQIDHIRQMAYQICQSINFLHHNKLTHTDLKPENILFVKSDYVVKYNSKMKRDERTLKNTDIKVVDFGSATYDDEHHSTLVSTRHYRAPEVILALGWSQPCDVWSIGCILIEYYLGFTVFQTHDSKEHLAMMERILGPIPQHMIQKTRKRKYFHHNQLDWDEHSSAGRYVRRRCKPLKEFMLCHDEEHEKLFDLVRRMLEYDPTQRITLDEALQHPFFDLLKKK
Sequence of Ubiquitin carboxyl-terminal hydrolase 1 (Homo sapiens) (O94782 whole entry, looked up): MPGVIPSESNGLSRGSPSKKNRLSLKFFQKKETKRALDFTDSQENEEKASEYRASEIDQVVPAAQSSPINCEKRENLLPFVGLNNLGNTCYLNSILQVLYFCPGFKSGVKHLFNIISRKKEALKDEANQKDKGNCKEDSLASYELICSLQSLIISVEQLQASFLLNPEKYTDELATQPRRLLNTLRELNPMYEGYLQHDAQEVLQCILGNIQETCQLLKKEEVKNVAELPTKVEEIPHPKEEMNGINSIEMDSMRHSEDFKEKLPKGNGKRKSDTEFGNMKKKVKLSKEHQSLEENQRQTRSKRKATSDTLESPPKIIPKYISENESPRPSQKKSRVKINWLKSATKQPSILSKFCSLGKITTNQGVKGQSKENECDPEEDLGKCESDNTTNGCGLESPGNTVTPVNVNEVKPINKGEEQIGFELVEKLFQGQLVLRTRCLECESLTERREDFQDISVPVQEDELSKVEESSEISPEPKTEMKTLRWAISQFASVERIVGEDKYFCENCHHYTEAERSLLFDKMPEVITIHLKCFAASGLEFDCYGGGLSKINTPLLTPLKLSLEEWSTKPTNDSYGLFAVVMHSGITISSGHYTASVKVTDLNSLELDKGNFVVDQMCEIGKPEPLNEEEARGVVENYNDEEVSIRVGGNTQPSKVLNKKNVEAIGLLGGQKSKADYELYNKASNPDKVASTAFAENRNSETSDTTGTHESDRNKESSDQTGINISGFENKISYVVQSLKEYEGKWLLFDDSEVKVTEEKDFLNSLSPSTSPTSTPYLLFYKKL
Sequence of Cytochrome P450 2C9 (Homo sapiens) (P11712 whole entry, looked up): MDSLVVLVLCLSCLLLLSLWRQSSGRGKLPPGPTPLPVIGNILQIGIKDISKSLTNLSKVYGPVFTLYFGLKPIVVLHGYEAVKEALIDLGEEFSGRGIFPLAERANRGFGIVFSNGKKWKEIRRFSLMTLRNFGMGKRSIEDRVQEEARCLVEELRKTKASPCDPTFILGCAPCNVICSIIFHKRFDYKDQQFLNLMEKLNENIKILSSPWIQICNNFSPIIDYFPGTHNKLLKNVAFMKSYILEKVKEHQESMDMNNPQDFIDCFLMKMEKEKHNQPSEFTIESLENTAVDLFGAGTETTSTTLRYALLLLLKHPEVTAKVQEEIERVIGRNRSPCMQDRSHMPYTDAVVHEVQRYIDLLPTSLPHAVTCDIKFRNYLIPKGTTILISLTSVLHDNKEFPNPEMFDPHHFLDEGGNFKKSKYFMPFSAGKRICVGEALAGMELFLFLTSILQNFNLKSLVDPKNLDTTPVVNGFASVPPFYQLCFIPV
Sequence of Cytochrome P450 2D6 (Homo sapiens) (P10635 whole entry, looked up): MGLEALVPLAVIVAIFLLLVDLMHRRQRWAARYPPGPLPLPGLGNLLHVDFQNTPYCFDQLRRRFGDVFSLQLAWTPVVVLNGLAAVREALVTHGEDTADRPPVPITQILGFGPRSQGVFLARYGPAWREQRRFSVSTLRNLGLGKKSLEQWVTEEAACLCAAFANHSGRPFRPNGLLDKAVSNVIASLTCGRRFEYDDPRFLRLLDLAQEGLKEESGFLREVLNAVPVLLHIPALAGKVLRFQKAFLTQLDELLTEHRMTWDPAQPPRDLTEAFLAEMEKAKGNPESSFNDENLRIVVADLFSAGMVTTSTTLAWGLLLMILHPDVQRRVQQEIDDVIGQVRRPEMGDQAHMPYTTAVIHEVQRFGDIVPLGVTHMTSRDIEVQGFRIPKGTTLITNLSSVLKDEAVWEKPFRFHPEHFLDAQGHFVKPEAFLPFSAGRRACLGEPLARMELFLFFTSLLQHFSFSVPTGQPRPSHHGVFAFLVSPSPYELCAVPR

With `OCCN1CCN(C(c2ccc(Cl)cc2Cl)c2sc3nc(-c4ccco4)nn3c2O)CC1` (stereo not drawn), the Potency result in assay [1] was “inactive”.
Still for that read-out and setting: for `Nc1nc(-c2ccc(Cl)c(Cl)c2)c(-c2ccncc2)s1` the value was “inactive”; for `O=[N+]([O-])c1ccc(Nc2nc(N3CCOCC3)nc(N3CCOCC3)n2)cc1`, “inactive”; for `COc1ccc(C(=O)Nc2ccc3oc(-c4ccc(F)cc4Cl)nc3c2)cc1`, “inactive”.
Regarding `c1ccc2c(NCCN3CCOCC3)nc(-c3ccc4c(c3)OCO4)nc2c1`, the activity change, negative = inhibition is -11.7% in [2] and 12.2% in [3]. Also, the Potency in assay [4] and in assay [5] was over 46 µM in each case. The Potency entry in [6], in assay [7], in assay [8] and in [9] was “inactive” each time.
`COc1ccccc1/C=C/C=O`: the compound was classed as inactive in assay [10], in assay [11], in assay [15], in assay [19] and in [20]. The Potency entry in assay [12], in assay [13], in assay [14] and in [18] was “inactive” in each case. Moreover, the Potency in [16] is 25.1 µM (active). In addition, in assay [17], the max response is -3.3%.
In the case of `COc1ccc(Nc2cc(C)c3cc(NC(=O)c4cc(OC)cc(OC)c4)ccc3n2)cc1`, the Potency entry in [1] is “inactive”.
On the same count and under the same terms, the same measure for `O=C(NCC(=O)N1CCCCC1)Nc1ccc2nnsc2c1`: “inactive”.
On the same count and under the same terms, the same measure for `CC(=O)OC[C@H]1O[C@@H](n2cnc(N)nc2=O)[C@H](OC(C)=O)[C@@H]1OC(C)=O`: “inactive”.
Turning to `CN(C)c1nc(-c2cccc(NS(C)(=O)=O)c2)nc2ccccc12`, the Potency in [21] is over 11.4 µM; in assay [22] it was 0.501 µM (active); in [4] it was over 46 µM; in assay [5], over 46 µM. Also, the activity change, negative = inhibition is 11.2% in [2] and 10.8% in assay [3]. Also, the result in assay [23] and in assay [24] was inactive. Moreover, the Potency result in assay [6], in [8] and in [9] was “inactive” throughout. Further, the activation in assay [25] was 22.5%.

These data come from PubChem BioAssay (NCATS).
